Records with an inconclusive call do not appear. Where a call stands in place of a potency, no number is given. Activity calls are given as the source filed them. Calls come from the whole dose curve; as a rule, active = well fitted curve in the direction sought with a large enough effect; inconclusive = small, poorly fitted or top-dose-only effect, or another doubt; inactive = no such curve, though single readings can be large; an effect the other way counts as inactive or inconclusive.
Experiments:
[1] = Cell Viability - LYMP2-001 (AID 921); conditions: LYMP2-001 lymphoblastoid cell viability; series mostly up to 92.2 µM; note: nearly all actives have a fitted effect of over 70% in size; note: potency is the fitted concentration of half-maximal effect
Method in brief: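 Human lymphoblastoid LYMP2-001 cells, 2500 per well, in complete medium, treated 24 h at 37 C. Viability from cellular ATP by CellTiter-Glo luminescence; AC50 from Hill-equation fits of qHTS concentration-response.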

[2] = MultiTox-Fluor Cytotoxicity Assay - LYMP1-001 - Dead Cells (AID 946); conditions: LYMP1-001 lymphoblastoid cells, dead-cell protease fluorescence; series mostly up to 92.2 µM;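 note: cells exposed to compound for 16 h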; note: potency is the fitted concentration of half-maximal effect
Method in brief: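 In this qHTS, 15 uM tetraoctylammonium bromide defined 100% and DMSO defined basal activity. Lymphoblastoid cells (LYMP1-001, 2500 per well) received compound for 16 hr at 37 C before a fluorogenic dead-cell substrate readout at 485/520 nm.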

[3] = MultiTox-Fluor Cytotoxicity Assay - LYMP1-001 - Live Cells (AID 947); conditions: LYMP1-001 lymphoblastoid cells, live-cell protease fluorescence viability; series mostly up to 92.2 µM; note: potency is the fitted concentration of half-maximal effect
[4] = Confirmation and Secondary Assay for Modulators of Hemoglobin Beta Chain Splicing at IVS2 654 locus (AID 910); conditions: HeLa EGFP-654 splicing reporter, GFP fluorescence, 48 h; series mostly up to 46.1 µM;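 note: HeLa cells stably carrying EGFP split by mutant beta-globin IVS2-654 intron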
Method in brief: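 HeLa cells stably expressing EGFP interrupted by β-globin IVS2-654 intron, seeded overnight in Opti-MEM/2% FCS, then treated 2 days at 37 °C. Restored splicing read as total peak GFP intensity per well by laser scanning cytometry (488 nm excitation, 500–520 nm emission); 500 nM antisense PNA as control.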

[5] = Confirmation and Secondary Assay for Modulators of Hemoglobin Beta Chain Splicing at IVS2 705 locus (AID 930); conditions: HeLa EGFP-705 splicing reporter, GFP fluorescence, 48 h; series mostly up to 46.1 µM;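 note: HeLa cells stably expressing the EGFP-705 splicing reporter; GFP fluorescence per well restored by corrected splicing of the IVS2-705 intron in EGFP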
Method in brief: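 Splice-correction reporter: EGFP cDNA split by beta-globin intron 2 bearing the 705 mutation, stably in HeLa. Compound incubation 2 days, 37C; fluorescent objects 5-250 µm summed per well.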

[6] = qHTS Assay for Identification of Small Molecule Agonists for Thrombopoietin (TPO) Signaling Pathway (AID 917); conditions: TPO signaling pathway reporter cells, agonist qHTS, stimulated with TPO at its EC50; series mostly up to 38.5 µM
Method in brief: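 Murine Ba/F3 cells expressing human TPO receptor and GPIIb-promoter luciferase, IL-3-starved overnight, given compound plus TPO at 26 pM (EC50). After 24 h at 37 C, 5% CO2, luminescence read.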

[7] = target: Muscarinic acetylcholine receptor M1 (Rattus norvegicus) (UniProt P08482); assay: qHTS Assay for Antagonists of Acetylcholine Muscarinic M1 Receptor: Measurement of IP-One Response (AID 944); conditions: CHO-M1 cells, IP-One HTRF, antagonist mode; series mostly up to 46.1 µM; note: nearly all actives have a fitted effect of over 75% in size; note: potency is the fitted concentration of half-maximal effect
Sequence of Muscarinic acetylcholine receptor M1 (Rattus norvegicus) (P08482 whole entry, looked up): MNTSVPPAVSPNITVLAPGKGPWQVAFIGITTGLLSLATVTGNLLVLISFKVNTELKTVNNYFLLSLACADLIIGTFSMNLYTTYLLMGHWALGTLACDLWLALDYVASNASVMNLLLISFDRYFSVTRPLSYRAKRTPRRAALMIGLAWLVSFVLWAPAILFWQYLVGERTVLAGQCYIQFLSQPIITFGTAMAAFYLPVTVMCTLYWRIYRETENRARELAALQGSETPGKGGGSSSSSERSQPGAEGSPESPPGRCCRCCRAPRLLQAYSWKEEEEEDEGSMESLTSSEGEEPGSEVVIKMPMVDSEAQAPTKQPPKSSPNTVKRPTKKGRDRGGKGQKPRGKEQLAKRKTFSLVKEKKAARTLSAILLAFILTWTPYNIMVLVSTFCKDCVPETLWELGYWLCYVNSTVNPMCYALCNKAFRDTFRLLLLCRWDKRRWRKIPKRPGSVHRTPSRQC
Method in brief: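 Steps: plate transfected CHO-M1 cells overnight; add test compound, 10 min; add carbachol (200 nM, EC80) in stimulation buffer with LiCl; incubate 30 min; add labelled IP1 tracer and anti-IP1 antibody in lysis buffer; read HTRF after 10 min.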

[8] = target: Pyruvate kinase (Leishmania mexicana) (UniProt Q27686); assay: qHTS Validation Assay for Inhibitors of Leishmania Mexicana Pyruvate Kinase (AID 945); conditions: purified L. mexicana pyruvate kinase, enzyme activity, E451W mutant enzyme; series mostly up to 57.5 µM
Sequence of Pyruvate kinase (Leishmania mexicana) (Q27686 2-499 E452W): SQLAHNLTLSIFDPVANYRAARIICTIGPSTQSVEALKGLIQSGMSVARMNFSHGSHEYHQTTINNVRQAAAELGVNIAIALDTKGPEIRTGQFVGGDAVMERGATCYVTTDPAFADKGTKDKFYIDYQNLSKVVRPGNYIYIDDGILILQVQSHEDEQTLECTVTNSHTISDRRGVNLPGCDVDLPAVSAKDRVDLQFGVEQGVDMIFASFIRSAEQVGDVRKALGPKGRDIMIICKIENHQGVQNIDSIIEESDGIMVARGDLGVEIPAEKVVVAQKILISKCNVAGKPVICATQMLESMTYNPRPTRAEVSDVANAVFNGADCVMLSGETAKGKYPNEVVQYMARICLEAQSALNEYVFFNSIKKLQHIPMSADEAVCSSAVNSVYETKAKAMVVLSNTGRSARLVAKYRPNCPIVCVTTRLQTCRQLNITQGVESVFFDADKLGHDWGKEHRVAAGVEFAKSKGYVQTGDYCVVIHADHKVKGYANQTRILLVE
Method in brief: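 The enzyme is a highly purified E451W mutant of LmPYK used at 0.2 nM. It converts 0.5 mM PEP and 0.1 mM ADP over 1 h at room temperature; product ATP is quantified by luciferase luminescence relative to DMSO controls.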

[9] = target: Muscarinic acetylcholine receptor M1 (Rattus norvegicus) (UniProt P08482); assay: qHTS Assay for Antagonists of Acetylcholine Muscarinic M1 Receptor: Kinetic Measurement of Intracellular Calcium Response (AID 943); conditions: M1-expressing cells, kinetic intracellular calcium fluorescence; series mostly up to 35.3 µM; note: nearly all actives have a fitted effect of over 75% in size; note: potency is the fitted concentration of half-maximal effect
Method in brief: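 Intracellular calcium flux, recorded with Fluo-4 in a kinetic plate reader, served as signal; the response to carbachol at EC80 (100 nM final) was taken as maximal over minimal fluorescence after a 10 min compound pre-incubation in rat M1-CHO cells.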

[10] = qHTS Assay for Identification of Small Molecule Antagonists for Thrombopoietin (TPO) Signaling Pathway (AID 918); conditions: TPO-dependent cell signaling reporter, antagonist mode; note: potency is the fitted concentration of half-maximal effect; nearly all actives have a fitted effect of over 60% in size
Method in brief: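 First, Ba/F3 reporter cells expressing human TPO receptor were held overnight without IL-3. Next, compound and 26 pM TPO were added. After 24 hrs incubation at 37 C, luciferase luminescence under the Glycoprotein IIb promoter was recorded.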

For O=C(c1ccccc1)c1ccccc1, the Potency [1] was “inactive”, the Potency [2] was “inactive” and the Potency [3] was “inactive”.

In the case of Oc1ccccc1, the Potency [1] is reported as “inactive”, the Potency [2] is reported as “inactive” and the Potency [3] is reported as “inactive”.

For CC(=O)OCC[N+](C)(C)C, the outcome [4] was “inactive” and the outcome [5] was “inactive”.

In the case of CC(C)C(C)(C)C(C)(C)C(C)(C)S, the Potency [1] is reported as “inactive”, the Potency [2] is reported as “inactive” and the Potency [3] is reported as “inactive”.

In the case of Cc1cc(C(C)(C)C)c(O)c(C(C)(C)C)c1, the outcome [4] is reported as “inactive”, the Potency [1] is reported as “inactive” and the outcome [5] is reported as “inactive”. For the same molecule, the Potency [2] was “inactive” and the Potency [3] was “inactive”.

For CC(C)(C)c1ccc(O)c(O)c1, the Potency [1] was 31.6 µM (active), the Potency [2] was “inactive” and the Potency [3] was “inactive”.

In the case of CCCC(=O)c1cc(O)c(O)cc1O, the Potency [1] is reported as “inactive”, the Potency [2] is reported as “inactive” and the Potency [3] is reported as “inactive”.

With C[N+](C)(C)CCO the outcome [4] was “inactive”, the outcome [6] was “inactive” and the outcome [5] was “inactive”. For the same molecule, the Potency [7] was “inactive” and the outcome [8] was “inactive”.

For CCCCCCCCCCCCCCCC[n+]1ccccc1, the Potency [1] was 10 µM (active), the Potency [2] was 10 µM (active) and the Potency [3] was 20 µM (active).

With C1N2CN3CN1CN(C2)C3 the outcome [4] was “inactive” and the outcome [5] was “inactive”.

In the case of Nc1ncnc2nc[nH]c12, the outcome [4] is reported as “inactive” and the outcome [5] is reported as “inactive”.

For Cn1cnc2c(NCc3ccccc3)nc(NCCO)nc21, the outcome [6] was “inactive”, the Potency [9] was “inactive” and the Potency [7] was “inactive”. The outcome [8] was “inactive”.

With OCc1c[nH]c2ccccc12 the outcome [4] was “inactive”, the Potency [1] was “inactive” and the outcome [5] was “inactive”. The Potency [2] was “inactive” and the Potency [3] was “inactive”.

For CC(C)(c1ccc(O)cc1)c1ccc(O)cc1, the Potency [1] was “inactive”, the Potency [2] was “inactive” and the Potency [3] was “inactive”.

For O=[N+]([O-])c1ccc(-c2nc(-c3ccc(F)cc3)c(-c3ccncc3)[nH]2)cc1, the Potency [10] was 12.6 µM (active), the Potency [9] was “inactive” and the outcome [8] was “inactive”.

With c1ccc2occc2c1 the Potency [1] was “inactive”, the Potency [2] was “inactive” and the Potency [3] was “inactive”.

In the case of Brc1ccccc1-c1ccccc1, the Potency [1] is reported as “inactive”, the Potency [2] is reported as “inactive” and the Potency [3] is reported as “inactive”.

For COC(=O)c1c(Cl)c(Cl)c(C(=O)OC)c(Cl)c1Cl, the outcome [4] was “inactive” and the outcome [5] was “inactive”.

In the case of CCCCC(CC)COC(=O)c1ccccc1C(=O)O (stereo not given), the Potency [1] is reported as “inactive”, the Potency [2] is reported as “inactive” and the Potency [3] is reported as “inactive”.

With CN(C)c1cc2c(Nc3ccc4c(cnn4Cc4ccccc4)c3)ncnc2cn1 the Potency [7] was 11.2 µM (active) and the outcome [8] was “inactive”.

With NC(N)=NCCCCN=C(N)N the outcome [4] was “inactive”, the outcome [6] was “inactive” and the outcome [5] was “inactive”. The Potency [7] was 10 µM (active) and the outcome [8] was “inactive”.

In the case of COc1cc(C=O)ccc1O, the Potency [1] is reported as “inactive”, the Potency [2] is reported as “inactive” and the Potency [3] is reported as “inactive”.

In the case of O=C(NO)c1ccccc1, the Potency [1] is reported as “inactive”, the Potency [2] is reported as “inactive” and the Potency [3] is reported as “inactive”.

For COc1ccccc1N1CCN(CCN2C(=O)CC3(CCCC3)CC2=O)CC1, the outcome [8] was “inactive”.

In the case of CC(NCCC(c1ccccc1)c1ccccc1)c1ccccc1 (stereo not given), the outcome [4] is reported as “inactive” and the outcome [5] is reported as “inactive”.

With CCN(CC)CCOc1ccc(/C(=C(\Cl)c2ccccc2)c2ccccc2)cc1 the outcome [4] was “inactive” and the outcome [5] was “inactive”.

With Brc1ccc([C@H]2CN3CCSC3=N2)cc1 the Potency [9] was 12.6 µM (active) and the outcome [8] was “inactive”.

For Nc1c2ccccc2nc2ccccc12, the outcome [4] was “inactive”, the Potency [1] was 12.6 µM (active) and the outcome [5] was “inactive”. For the same molecule, the Potency [2] was 12.6 µM (active) and the Potency [3] was “inactive”.

With O=C(Oc1ccccc1)c1ccccc1O the Potency [1] was “inactive”, the Potency [2] was “inactive” and the Potency [3] was “inactive”.

In the case of O=C1NC(c2cccc([N+](=O)[O-])c2)=CCN1c1ccccc1O, the outcome [6] is reported as “inactive”, the Potency [9] is reported as “inactive” and the Potency [7] is reported as “inactive”. For the same molecule, the outcome [8] was “inactive”.

With C1=CC2C3C=CC(C3)C2C1 (stereo not given) the Potency [1] was “inactive”, the Potency [2] was “inactive” and the Potency [3] was “inactive”.

With CC(=O)OC/C=C(C)/C=C/C=C(C)/C=C/C1=C(C)CCCC1(C)C the outcome [4] was “inactive”, the outcome [5] was “inactive” and the Potency [3] was “inactive”.

With Cc1ccc(O)cc1 the outcome [4] was “inactive”, the Potency [1] was “inactive” and the outcome [5] was “inactive”. The Potency [2] was “inactive” and the Potency [3] was “inactive”.

With O=C(O)/C=C(\CC(=O)O)C(=O)O the outcome [4] was “inactive” and the outcome [5] was “inactive”.

With CC(C)N(CCC(=O)c1ccc2ccccc2c1)Cc1ccccc1 the Potency [10] was 2.51 µM (active), the Potency [9] was “inactive” and the Potency [7] was “inactive”. For the same molecule, the outcome [8] was “inactive”.

With Cc1ccc2c(Cl)cc(Cl)c(O)c2n1 the outcome [4] was “inactive” and the outcome [5] was “inactive”.

With CCOC(=O)NNc1nncc2ccccc12 the outcome [4] was “inactive” and the outcome [5] was “inactive”.

For Nc1cccc2c(N)cccc12, the Potency [1] was “inactive” and the Potency [2] was “inactive”.

Source: PubChem BioAssay (NCATS)
